Potency and viability data for 17 compounds are collected here from PubChem BioAssay (NCATS).

Inconclusive results are not listed. Unmarked numbers belong to inactive results. Active and inactive are the calls of the source. Calls follow the shape of the dose curve; as a rule, active = well fitted cell-killing curve with a large enough effect; inconclusive = small, poorly fitted or top-dose-only effect, or effect the other way; inactive = no such curve, though single readings can be large or run the other way.

The nature of test [1]: Quantitative High-Throughput drug screen in 47 multiple myeloma cell lines against the NCATS MIPE library collection: MM1R_ATCC cell viability assay (AID 1918981). Also: nearly all actives have a fitted effect of over 35% in size. The method, boiled down: (§1)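 Readout: median RLU from CellTiter-Glo after 5 min at room temperature. Preceding step was 48 h drug treatment of 500 cells/well at 37 °C, 5% CO2, with DMSO-only and media-only control wells.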

Test [2] in a line: Quantitative High-Throughput drug screen in 47 multiple myeloma cell lines against the NCATS MIPE library collection: LP1_DSMZ cell viability assay (AID 1918982). Also: nearly all actives have a fitted effect of over 35% in size. The method, boiled down: as §1
The nature of test [3]: Quantitative High-Throughput drug screen in 47 multiple myeloma cell lines against the NCATS MIPE library collection: KMS28PE_JCRB cell viability assay (AID 1918983). Also: nearly all actives have a fitted effect of over 35% in size. In short, it runs like this: as §1
Test [4] is described as follows: Quantitative High-Throughput drug screen in 47 multiple myeloma cell lines against the NCATS MIPE library collection: KMS34_JCRB cell viability assay (AID 1918985). Also: nearly all actives have a fitted effect of over 40% in size. The method, boiled down: as §1
Test [5] is described as follows: Quantitative High-Throughput drug screen in 47 multiple myeloma cell lines against the NCATS MIPE library collection: OCIMY7_PLB cell viability assay (AID 1918987). Also: nearly all actives have a fitted effect of over 65% in size. The method, boiled down: as §1
Test [6] can be described thus: Quantitative High-Throughput drug screen in 47 multiple myeloma cell lines against the NCATS MIPE library collection: OCIMY5_PLB cell viability assay (AID 1918988). Also: nearly all actives have a fitted effect of over 65% in size. In short, it runs like this: as §1
The nature of test [7]: Quantitative High-Throughput drug screen in 47 multiple myeloma cell lines against the NCATS MIPE library collection: OPM1_PLB cell viability assay (AID 1918989). Also: nearly all actives have a fitted effect of over 40% in size. In short, it runs like this:
as §1

The nature of test [8]: Quantitative High-Throughput drug screen in 47 multiple myeloma cell lines against the NCATS MIPE library collection: SKMM1_PLB cell viability assay (AID 1919863). Also: nearly all actives have a fitted effect of over 35% in size. As to viability: series mostly up to about 46 µM. The settings on record: SKMM1 myeloma viability, CellTiter-Glo ATP, 48 h; viability: hits give low values. In short, it runs like this: as §1
The nature of test [9]: Quantitative High-Throughput drug screen in 47 multiple myeloma cell lines against the NCATS MIPE library collection: U266_ATCC cell viability assay (AID 1919864). Also: nearly all actives have a fitted effect of over 35% in size. The method, boiled down: as §1
Test [10] in a line: Quantitative High-Throughput drug screen in 47 multiple myeloma cell lines against the NCATS MIPE library collection: L363_DSMZ cell viability assay (AID 1918984). Also: nearly all actives have a fitted effect of over 40% in size. The method, boiled down: as §1
Potency is read from the fitted curve at half-maximal effect.

Take `C=CC(=O)Nc1cc2c(Nc3ccc(F)c(Cl)c3)ncnc2cc1OCCCN1CCOCC1`: the Potency is 8.33 µM (active) in [1]; 16.6 µM (active) in test [2]; 18.7 µM (active) in [3]; 14.8 µM (active) in test [4]; 0.296 µM (active) in test [5]; 5.9 µM (active) in test [6]. The Potency in test [7] was 2.96 µM (active); in test [8] it was 16.6 µM (active); in test [9] it was 18.7 µM (active).
For `C[C@@]12O[C@@H](C[C@]1(O)CO)n1c3ccccc3c3c4c(c5c6ccccc6n2c5c31)CNC4=O`, the Potency in test [1] is 0.833 µM (active); in test [2] it was 5.26 µM (active); in test [3], 2.09 µM (active); in test [4] it was 0.526 µM (active); in [5], 0.0662 µM (active); in test [7], 0.264 µM (active). In addition, the Potency in [8] was 5.26 µM (active); in test [9] it was 2.09 µM (active).
Consider `Cc1cc(C(=O)N2CCN(c3cccc(Cl)c3)CC2)n(-c2ccccc2)n1`, for which the Potency in test [1] was 9.35 µM (active); in test [2], 5.26 µM (active); in test [3], 1.87 µM (active); in [4], 1.05 µM (active); in test [5], 0.059 µM (active); in test [6], 0.187 µM (active). Besides, the Potency in [7] was 5.26 µM (active); in [8], 0.296 µM (active); in [9], 20.9 µM (active).
Consider `CC1=C(CO)C(=O)O[C@@H]([C@@H](C)[C@H]2CC[C@H]3[C@@H]4C[C@H]5O[C@]56[C@@H](O)C=CC(=O)[C@]6(C)[C@@H]4CC[C@]23C)C1`, for which the Potency in test [1] is 0.132 µM (active); in test [2], 0.187 µM (active); in test [3], 0.264 µM (active); in [4], 0.118 µM (active); in [5], 0.105 µM (active); in test [6], 0.132 µM (active). The Potency in [7] was 0.132 µM (active); in test [8], 0.296 µM (active); in [9], 0.264 µM (active).
Consider `CC(=O)Nc1sc2c(c1-c1nc3ccccc3s1)CNC2`, for which the Potency in test [1] is 18.7 µM (active); in [2] it was 18.7 µM (active); in [3], 20.9 µM (active); in test [4], 6.62 µM (active); in test [6], 16.6 µM (active); in [7], 18.7 µM (active). Besides, in test [8], the Potency was 16.6 µM (active).
Turning to `N#CCNC(=O)c1ccc(-c2ccnc(Nc3ccc(N4CCOCC4)cc3)n2)cc1`, the Potency in test [1] was 9.35 µM (active); in test [2], 20.9 µM (active); in test [3], 18.7 µM (active); in test [4], 4.69 µM (active); in test [5], 5.26 µM (active); in test [6], 13.2 µM (active). Besides, the Potency in [7] was 11.8 µM (active); in test [9], 18.7 µM (active).
Regarding `COc1cccc2nc(-c3cccs3)nc(NN3C(=O)C=C(C)C3=O)c12`, the Potency was 0.187 µM (active) in test [1]; 0.187 µM (active) in [2]; 2.64 µM (active) in [3]; 0.0296 µM (active) in test [4]; 0.0264 µM (active) in test [5]; 0.0418 µM (active) in [6]. In addition, the figures for the Potency in test [7] and in [8] were 0.0833 µM (active) and 1.05 µM (active), respectively.
On to `CC(=O)c1c(C)c2cnc(Nc3ccc(N4CCNCC4)cn3)nc2n(C2CCCC2)c1=O`, for which the Potency in test [1] was 14.8 µM (active); in [2], 5.9 µM (active); in [3], 18.7 µM (active); in [10], 23.5 µM (active); in [6], 11.8 µM (active); in [7], 18.7 µM (active). For the same compound, the Potency in test [8] was 16.6 µM (active); in test [9], 20.9 µM (active).
For the compound `C=CC(=O)Nc1cccc(Oc2nc(Nc3ccc(N4CCN(C)CC4)cc3)ncc2Cl)c1`, the Potency in [1] was 14.8 µM (active); in [2], 16.6 µM (active); in test [3], 18.7 µM (active); in [4], 9.35 µM (active); in [5] it was 0.209 µM (active); in test [6], 3.32 µM (active). Besides, the Potency is 1.05 µM (active) in test [7] and 18.7 µM (active) in test [8].
For `COC(=O)[C@]12CCC(C)(C)C[C@@H]1[C@@H]1C(=O)C=C3[C@@]4(C)C=C(C#N)C(=O)C(C)(C)[C@@H]4CC[C@@]3(C)[C@]1(C)CC2`, the Potency is 0.264 µM (active) in [1]; 0.743 µM (active) in test [2]; 0.662 µM (active) in test [4]; 0.209 µM (active) in [7]; 0.469 µM (active) in test [8]; 0.264 µM (active) in test [9].
Turning to `Fc1cc(-c2cccc3ncc(-c4cnn(C5CCNCC5)c4)nc23)cc(F)c1CN1CCOCC1`, the Potency is 20.9 µM (active) in [1]; 23.5 µM (active) in test [3]; 6.62 µM (active) in [10]; 14.8 µM (active) in test [4]; 6.62 µM (active) in test [5]; 16.6 µM (active) in test [6]. For the same compound, the Potency was 8.33 µM (active) in test [7], 23.5 µM (active) in test [8] and 20.9 µM (active) in [9].
Consider `CS(=O)(=O)c1ccc(-c2cnc(N)c(C(=O)Nc3ccccc3)n2)cc1`, for which the values for the Potency in test [1], in [5] and in [7] were 5.26 µM (active), 1.66 µM (active) and 10.5 µM (active), respectively. Further, the Potency entry in test [2] and in test [3] was “inactive” each time.
Regarding `Cc1cccc(C=NNc2cc(N3CCOCC3)nc(OCCc3ccccn3)n2)c1`, the Potency was 6.62 µM (active) in [1]; 11.8 µM (active) in test [2]; 0.235 µM (active) in test [10]; 23.5 µM (active) in [6]; 4.18 µM (active) in [7]; 16.6 µM (active) in test [8].
Consider `Cc1ccc2nc(NC(=O)CSc3nc4c(c(=O)n3-c3ccccc3)SCC4)sc2c1`, for which the Potency in test [1] was 16.6 µM (active); in [2] it was 8.33 µM (active); in [10], 11.8 µM (active); in test [8], 11.8 µM (active); in test [9] it was 20.9 µM (active).
Regarding `Nc1ccc(S(=O)(=O)Nc2ncccn2)cc1`, the Potency entry in [1], in test [2], in test [3], in test [7] and in test [9] was “inactive” each time. Further, the viability (commonly a read-out of living cells in per cent, often relative to untreated cells) in test [8] is 155%.
Consider `O=C(Nc1nc2cccc(-c3ccc(CN4CCS(=O)(=O)CC4)cc3)n2n1)C1CC1`, for which the Potency in test [1] is 14.8 µM (active); in [2] it was 20.9 µM (active); in test [4] it was 8.33 µM (active); in [5], 9.35 µM (active); in [6], 6.62 µM (active); in test [7], 14.8 µM (active). The Potency in test [8] is 16.6 µM (active); in test [9] it was 14.8 µM (active).
Regarding `O=C(CCCCCCNC(=O)c1cnc(N(c2ccccc2)c2ccccc2)nc1)NO`, the Potency in test [1] was 3.72 µM (active); in test [2], 5.9 µM (active); in test [10], 4.69 µM (active); in [4], 5.9 µM (active); in [5] it was 13.2 µM (active); in [6], 4.69 µM (active). Besides, the Potency is 6.62 µM (active) in test [7], 9.35 µM (active) in [8] and 9.35 µM (active) in test [9].
